Source: PubChem
TDP1 cell CPT: DT40-hTDP1 cell growth loss with CPT; chicken DT40 Tdp1-/-;hTDP1 cells + 20 nM CPT, ATP luminescence, 48 h; Potency, µM (series often up to 46.2 µM), actives largely listed as inhibitors; 420,000 tested, 12% active; note: nearly all actives have a fitted effect of over 55% in size
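Cell growth measured by CellTiter-Glo luminescence after a minimum 48 h, 37 C compound exposure with 20 nM CPT in Tdp1-knockout DT40 cells stably expressing hTDP1, seeded 400/well; qHTS titration format.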
TDP1 inh: TDP1 (human) enzyme inhibition; Q9NUW8; Potency, µM (highest dose often 130 µM), usual class: inhibitors; recombinant TDP1, AlphaScreen DNA substrate cleavage; 350,000 tested, 0.28% active; note: nearly all actives have a fitted effect of over 40% in size
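E. coli-derived human Tdp1, 1 nM final. Cpd preinc 15 min RT; substrate 15 nM final, 5 min RT; AS bead mix 10 ug/ml final, 10 min RT. Signal loss = tyrosine-FITC cleavage. No-enzyme wells = max signal.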
ClpP mod: qHTS Assay for Activators of ClpP; purified B. subtilis ClpP, FRET peptide cleavage, 20 min; Potency, µM (highest dose often 57.5 µM); 340,000 tested, 1.9% active; ATP-dependent Clp protease proteolytic subunit (Bacillus subtilis (strain 168)), P80244; AID 651965, 2013; active = well fitted falling curve with a large enough effect; inconclusive = small, poorly fitted or top-dose-only effect; inactive = no such curve, though single readings can be large or run the other way; note: the source files actives as falling curves though it sought activators and does not explain the sign; nearly all actives have a fitted effect of over 65% in size
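Buffer: 100 mM Tris/HCl pH8, 100 mM KCl, 0.05% low protease BSA, 2.5% glycerol, 0.01% Tween-20. ClpP 10 microg/mL final; 20 min RT; delta FRET normalized to ADEP and DMSO controls.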
TDP1 cell noCPT: qHTS for Inhibitors of human tyrosyl-DNA phosphodiesterase 1 (TDP1): qHTS in cells in absence of CPT. 420,000 tested, 15% active. DT40 Tdp1-/- hTDP1 cells, no CPT, ATP luminescence, 48 h. Potency, µM (top dose mostly 46.2 µM), hits mostly inhibitors. AID 686978, 2013; note: nearly all actives have a fitted effect of over 55% in size
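Cells were dispensed at 400 per well, compounds added by pin tool, plates incubated ≥48 hr at 37 °C, then CellTiter-Glo added for 30 min at room temperature before luminescence reading. Line: DT40 Tdp1-/- complemented with hTDP1; camptothecin omitted.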
Hits are given with their value; [ ] = remark or other dose. Most compounds without a hit are left out; they make up all but 17% or so of the library. Unless noted, calls come from the whole dose curve; as a rule, active = well fitted curve in the direction sought with a large enough effect; inconclusive = small, poorly fitted or top-dose-only effect, or another doubt; inactive = no such curve, though single readings can be large; an effect the other way counts as inactive or inconclusive.

For C=C/C1=C/Cc2ccccc2[C@H](C[N+](=O)[O-])C(C(C)=O)(C(=O)OC)C1 (stereo not given in full) the results were TDP1 inh inactive.
For Cn1c(=O)n(CC(=O)OCc2ccccc2)c(=O)c2c1nc1n2CCCN1C1CCCCC1 the results were TDP1 cell CPT inconclusive, ClpP mod inactive and TDP1 cell noCPT 23µM.
For C/C(=N\NC(=O)c1cc(Br)ccc1O)c1ccccn1 the results were TDP1 cell CPT 3.26µM, TDP1 inh inactive, ClpP mod inconclusive and TDP1 cell noCPT 3.66µM.
For COC(=O)C1CCN(CCCOc2ccc(CN3CCN(c4ccc([N+](=O)[O-])cc4)CC3)cc2)CC1 the results were TDP1 cell CPT inactive, TDP1 inh inactive and TDP1 cell noCPT 21µM.
O=C(c1ccncc1)N1CCN(S(=O)(=O)c2ccc(F)cc2)CC1 was read as TDP1 cell CPT inactive, TDP1 inh inactive, ClpP mod inactive and TDP1 cell noCPT inactive.
COc1ccccc1-c1nn2c(-c3ccc(C(C)(C)C)cc3)nnc2s1 was read as TDP1 inh inactive.
For CN(C)c1ccc(-c2nnc(-c3cccs3)o2)cc1 the results were TDP1 cell CPT inactive, TDP1 inh inactive, ClpP mod inactive and TDP1 cell noCPT inactive.
Screening COc1cccc(NC(=O)Cn2cc(C=O)c3ccccc32)c1 returned TDP1 cell CPT 16µM, ClpP mod inactive and TDP1 cell noCPT 26µM.
Screening O=C(OCC#CCSc1nnc(-c2cccc3ccccc23)o1)c1ccc(Br)cc1 returned TDP1 inh inactive.
`Cc1ccccc1Nc1c(-c2ccncc2)nc2ccc(Br)cn12` gave TDP1 cell CPT 23µM, TDP1 inh inactive, ClpP mod inactive and TDP1 cell noCPT 18µM.
For CCOc1cc(S(=O)(=O)Nc2cc(C)cc(C)c2)ccc1Cl the results were TDP1 cell CPT 16µM, TDP1 inh inactive, ClpP mod inactive and TDP1 cell noCPT 16µM.
Screening O=C(Nc1ccc(C(=O)N2CCOCC2)cc1)Nc1cccc2ccccc12 returned TDP1 cell CPT inactive, TDP1 inh inactive and TDP1 cell noCPT inactive.
`CCOc1ccc(N(C(=O)CNC(=O)c2ccco2)C(C(=O)NC2CCCC2)c2cccnc2)cc1` (stereo not given) gave TDP1 cell CPT inactive, TDP1 inh inactive[0.0935 µM] and TDP1 cell noCPT inactive.
CCc1ccc(NC(=O)C(=O)NCCOc2ccccc2Cl)cc1 was read as TDP1 cell CPT 16.4µM, TDP1 inh inactive and TDP1 cell noCPT 23.1µM.
`CC1Cc2cc(S(=O)(=O)CCC(=O)Nc3ccccc3F)ccc2N1C(=O)C1CC1` (stereo not given) gave TDP1 cell CPT inconclusive, TDP1 inh inactive, ClpP mod inactive and TDP1 cell noCPT inconclusive.
Screening O=C1CCCc2c1cc(C(=O)NCc1ccco1)c(=O)n2-c1ccc(Cl)cc1 returned TDP1 cell CPT inactive, TDP1 inh inactive, ClpP mod 20µM and TDP1 cell noCPT inactive.
`Cc1cccc2c(N)c3c(nc12)CCCC3` (tested in a mixture with another compound) gave TDP1 cell CPT inactive, TDP1 inh inactive, ClpP mod inactive and TDP1 cell noCPT inactive.
`COc1cc(F)c(S(=O)(=O)N2CCCN(S(=O)(=O)c3cccc(NC(C)=O)c3)CC2)c(F)c1` gave TDP1 inh inactive.
For Cc1ccc2oc(=O)n(CCCOc3ccccc3Cl)c2c1 the results were TDP1 cell CPT 20.6µM, TDP1 inh inactive, ClpP mod inactive and TDP1 cell noCPT inconclusive.
COc1ccccc1CNc1ncnc2sc(C(=O)N3CCN(C)CC3)c(C)c12 was read as TDP1 cell CPT inactive[9.04 µM] and TDP1 cell noCPT inactive.
